Assay outcomes: PubChem BioAssay, National Center for Advancing Translational Sciences (NCATS)
Sampled rows, rich in hits. Any-hit rate of the full collection: about 11%.
FLuc inh – Firefly luciferase inhibition profiling of diverse chemical library using quantitative high-throughput screening | Luciferin 4-monooxygenase (Photinus pyralis), P08659 | purified P. pyralis luciferase, luminescence, biochemical | Potency, µM (top dose mostly 115 µM), usual class: inhibitors | 76,000 compounds, 2.5% hits | AID 1347043, 2019; also: nearly all actives have a fitted effect of over 65% in size
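Inhibitors were tested against purified firefly luciferase in a biochemical, low-substrate format (both substrates at 10uM) and luminescence measured with a CCD imager.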
NIH3T3 tox – Cytotoxic Profiling in NIH 3T3 Cell Line of Diverse Libraries Using Quantitative High-Throughput Screening. NIH 3T3 viability, CellTiter-Glo ATP luminescence, 48-72 h. Potency, µM (doses to about 96.7 µM), actives largely listed as inhibitors. 94,000 compounds, 4.3% hits; also: nearly all actives have a fitted effect of over 55% in size
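First NIH 3T3 cells are plated at 400 cells/well; next compound is pinned in; then plates incubate 48 or 72 hr at 37 °C; finally CellTiter-Glo is added and luminescence read after 10 min.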
NPR1 antag – Natriuretic polypeptide receptor (hNpr1) antagonism - Primary qHTS. HEK293 hNpr1 GloSensor cGMP, ANP-stimulated luminescence. 76,000 compounds, 1.6% hits. AID 1347048, 2019. Potency, µM (titrated, usually from 46.3 µM), actives largely listed as inhibitors. Atrial natriuretic peptide receptor 1 (Homo sapiens), P16066; calls by dose curve; also: nearly all actives have a fitted effect of over 60% in size
Target sequence (P16066 whole entry, looked up): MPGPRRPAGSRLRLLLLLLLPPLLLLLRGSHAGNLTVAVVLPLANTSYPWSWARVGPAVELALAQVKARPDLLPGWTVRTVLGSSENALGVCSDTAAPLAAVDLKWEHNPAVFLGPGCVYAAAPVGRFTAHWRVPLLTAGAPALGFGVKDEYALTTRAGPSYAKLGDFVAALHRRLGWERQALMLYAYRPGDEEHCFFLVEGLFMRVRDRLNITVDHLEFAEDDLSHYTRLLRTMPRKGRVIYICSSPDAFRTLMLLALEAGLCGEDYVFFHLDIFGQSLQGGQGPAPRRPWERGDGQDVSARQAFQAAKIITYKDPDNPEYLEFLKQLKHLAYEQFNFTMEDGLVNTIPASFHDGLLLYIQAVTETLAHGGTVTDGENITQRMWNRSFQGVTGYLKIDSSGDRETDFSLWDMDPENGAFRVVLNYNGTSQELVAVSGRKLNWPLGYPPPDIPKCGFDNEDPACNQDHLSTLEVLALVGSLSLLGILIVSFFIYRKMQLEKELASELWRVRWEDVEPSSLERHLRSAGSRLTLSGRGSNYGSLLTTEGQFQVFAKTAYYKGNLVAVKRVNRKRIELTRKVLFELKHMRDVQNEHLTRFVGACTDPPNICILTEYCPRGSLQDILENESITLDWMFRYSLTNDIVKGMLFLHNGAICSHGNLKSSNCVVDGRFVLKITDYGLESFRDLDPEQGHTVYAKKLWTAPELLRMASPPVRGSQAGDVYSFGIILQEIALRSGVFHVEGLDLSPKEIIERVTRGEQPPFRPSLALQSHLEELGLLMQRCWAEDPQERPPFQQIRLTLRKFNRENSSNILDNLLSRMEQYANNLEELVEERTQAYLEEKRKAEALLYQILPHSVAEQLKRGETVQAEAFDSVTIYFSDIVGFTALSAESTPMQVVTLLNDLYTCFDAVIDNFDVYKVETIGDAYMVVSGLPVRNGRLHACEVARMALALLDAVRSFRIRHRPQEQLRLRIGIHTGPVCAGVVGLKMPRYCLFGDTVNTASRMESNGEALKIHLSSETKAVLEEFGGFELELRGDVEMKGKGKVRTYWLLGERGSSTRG
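Compound pre-incubated 30 min at room temperature on GloSensor-loaded HEK293 cells stably carrying hNpr1 and the pGS-40F cGMP biosensor. Stimulation uses hNppA at 0.1 nM final; luminescence is taken at baseline and 20 min post-agonist.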
HEK293 tox – Cytotoxic Profiling in HEK 293 Cell Line of Diverse Libraries Using Quantitative High-Throughput Screening; AID 1345083, 2018; HEK 293 viability, ATP luminescence (CellTiter-Glo), 48-72 h; Potency, µM (top dose mostly 115 µM), hits mostly inhibitors; 94,000 compounds, 6.6% hits; also: nearly all actives have a fitted effect of over 60% in size
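CellTiter-Glo luminescence (cellular ATP) was read after 48 or 72 hr of compound exposure at 37 degree Celsius. Cells were HEK 293 plated at 250 cells/well.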
Each line names hits and unclear results; the compound was inactive in the other large screens. Unless noted, calls follow the shape of the dose curve; as a rule, active = well fitted curve in the direction sought with a large enough effect; inconclusive = small, poorly fitted or top-dose-only effect, or another doubt; inactive = no such curve, though single readings can be large; an effect the other way counts as inactive or inconclusive.

O=C1OC[C@@H]2CCN(Cc3ccc(F)c(F)c3)Cc3ccc(F)cc3N12	HEK293 tox inconclusive
O=C(c1ccc(Cl)cc1)N1CC2(CCCN(Cc3cccnc3)C2)Cc2ccccc21 (stereo not drawn)	NIH3T3 tox inconclusive, HEK293 tox 40µM (no result: FLuc inh, NPR1 antag)
CC(C)c1nc(-c2ccc(OC3CCN(C(=O)Cc4c[nH]c5ccccc45)C3)cc2)no1 (stereo not drawn)	NIH3T3 tox inconclusive, NPR1 antag inconclusive, HEK293 tox inconclusive
O=C(CCC1CCN(C(=O)c2ccccc2F)CC1)NCCCc1ccccc1	HEK293 tox inconclusive
COc1ccc(C(=O)N2C[C@@H]3C[C@H](C2)c2ccc(NC(=O)Nc4cccc(C#N)c4)c(=O)n2C3)cc1	FLuc inh 25µM, NIH3T3 tox inconclusive, HEK293 tox inconclusive
CC(C)(Oc1nn(Cc2cccc(Cl)c2)c2ccccc12)C(=O)N1CCOCC1	NIH3T3 tox inconclusive, NPR1 antag inconclusive, HEK293 tox 89µM
COc1cccc(-c2ccc(C(=O)N3CCC(NC(=O)c4ccc(Cl)nc4)CC3)cc2)c1	HEK293 tox inconclusive (no result: FLuc inh, NPR1 antag)
COc1cccc(N2C(=O)NC(=NC3CCCCC3)C23CCN([S+](=O)([O-])c2cccc(C(F)(F)F)c2)C3)c1 (stereo not drawn)	NIH3T3 tox inconclusive, HEK293 tox inconclusive
COc1cccc(-c2ccc(C(=O)NCCNC(=O)Nc3ccc(C)c(F)c3)cc2)c1	none (no result: FLuc inh, NPR1 antag)
O=C(NCc1cccc(Cl)c1)c1ccc2oc(-c3ccccn3)nc2c1	HEK293 tox inconclusive (no result: FLuc inh, NPR1 antag)
Cc1ncccc1-c1nc2cc(C(=O)NCc3cccs3)ccc2o1	none (no result: FLuc inh, NPR1 antag)
O=C(NCc1cccc(C(F)(F)F)c1)c1ccc2oc(-c3ccncc3)nc2c1	HEK293 tox inconclusive (no result: FLuc inh, NPR1 antag)
CC(C)C(=O)N1CCC2(CC1)OC(=O)N(Cc1ccccc1)C2(C)c1cccnc1 (stereo not drawn)	NIH3T3 tox 20µM
COc1ccc(Nc2ccc3c(n2)CN(Cc2ccc(F)cc2)C(=O)CO3)cn1	NIH3T3 tox inconclusive, HEK293 tox 89µM
O=C(CN1C(=O)NC2(CCCCC2)C1=O)Nc1ccc(C(F)(F)F)cc1	NIH3T3 tox inconclusive, HEK293 tox 28µM
Cc1nccn1CCN(C)C(=O)c1coc(COc2cccc(C(F)(F)F)c2)n1	none
Cc1ccc(NC(=O)Cn2c(-c3cccc(Cl)c3)nc(C)c(CCO)c2=O)cc1	NIH3T3 tox 40µM, HEK293 tox 25µM
Cc1nn(-c2ccc(C(C)C)cc2)c(C)c1[C@@H]1C=C[C@@H](NC(=S)NC2CCCCC2)C1	FLuc inh 10µM, NIH3T3 tox inconclusive, HEK293 tox inconclusive
Cc1ccc(-c2ccccc2CN2CCN(C(=O)N(C)C)CC2)cc1Cl	NIH3T3 tox inconclusive, HEK293 tox 31.6µM (no result: FLuc inh, NPR1 antag)
CC1(c2ccccc2)N(Cc2ccccc2F)C(=O)OC12CCN(Cc1cccnc1)CC2 (stereo not drawn)	NIH3T3 tox inconclusive, HEK293 tox inconclusive
O=c1c2nc(-c3ccc(F)cc3)ccc2ncn1Cc1ccccn1	NIH3T3 tox inconclusive
O=C(NC1CCN(c2nccc(Nc3ccccc3F)n2)CC1)c1ccc(C(F)(F)F)cc1	NIH3T3 tox 35µM, HEK293 tox 25µM (no result: FLuc inh, NPR1 antag)
CN(CC(=O)N1CCC(CCOc2ccccc2F)C1)S(=O)(=O)c1cccs1 (stereo not drawn)	NIH3T3 tox inconclusive, HEK293 tox 50.1µM
CN(C)C(=O)c1ccc(-c2nnc3ccc(NC(=O)C4CCC4)cn23)cc1	FLuc inh inconclusive, HEK293 tox inconclusive
Cc1ccc(Nc2ccnc(N3CCCN(C(=O)C4CCCC4)C3)n2)cc1	NIH3T3 tox inconclusive, HEK293 tox 13µM (no result: FLuc inh, NPR1 antag)
O=C(c1cccc(C(F)(F)F)c1)N1CCOCC2(CN(Cc3ccccc3)C2)C1	NIH3T3 tox 7.1µM, HEK293 tox 7.1µM
O=C1NC2(CCN(C(=O)c3cccnc3)CC2)Oc2ccccc21	none
Cc1cccc(C(=O)N2CCCC(Cc3ncc(C)n3Cc3ccccc3)C2)c1 (stereo not drawn)	HEK293 tox inconclusive
Cc1ccc(NC(=O)CC2CCCN(c3cnn(CC4CC4)c(=O)c3)C2)cc1 (stereo not drawn)	NIH3T3 tox inconclusive
Cc1nnnn1CCCN1C[C@H](NC(=O)CC2CCC2)[C@@H](C(C)C)C1	none
COc1cccnc1C(=O)N1CCC(N2CCCC(C(=O)N3CCCC3)C2)CC1 (stereo not drawn)	none
COc1ccc2nc(C[C@@H]3C[C@@H](C(C)C)[C@H](CNC(=O)Nc4ccc(F)cc4)C=C3C)[nH]c2c1	NIH3T3 tox 40µM, HEK293 tox 28µM
COc1ccc(CC(=O)NC2CCN(C(=O)c3ccc(-c4cccc(OC)c4)cc3)CC2)cc1	NIH3T3 tox 35µM, HEK293 tox 45µM (no result: FLuc inh, NPR1 antag)
COc1cccc(CNC(=O)c2nc3cccnc3n(Cc3ccccc3OC)c2=O)c1	none (no result: FLuc inh, NPR1 antag)
CC(=O)N1CCN(C(=O)c2cc(-c3ccccc3C(F)(F)F)nc3c2cnn3C)CC1	none (no result: FLuc inh, NPR1 antag)
O=C(NC1CCCN(c2cc(-c3ccccc3)[nH]n2)C1)c1ccc(C(F)(F)F)cc1 (stereo not drawn)	NIH3T3 tox inconclusive, HEK293 tox inconclusive
CC(C)c1ccc([S+](=O)([O-])c2nnn3c2nc(NCc2ccncc2)c2ccccc23)cc1	NIH3T3 tox 40µM, HEK293 tox 50µM (no result: FLuc inh, NPR1 antag)
COCC1CN(C(C)=O)CC12CCN(Cc1cccc(Br)c1)CC2 (stereo not drawn)	HEK293 tox 79µM
O=C(NCc1ccccn1)c1cn2cc(-c3ccccc3)sc2n1	NIH3T3 tox inconclusive, HEK293 tox 50µM (no result: FLuc inh, NPR1 antag)
COc1ccccc1-c1cccc(CN2CCCC(C(=O)NCc3cccnc3)C2)c1 (stereo not drawn)	NIH3T3 tox 35µM, HEK293 tox inconclusive (no result: FLuc inh, NPR1 antag)
COc1ccc(CCNC(=O)c2cc3n(n2)CC(c2ccc(Cl)cc2)OC3)cc1OC (stereo not drawn)	NIH3T3 tox inconclusive, NPR1 antag inconclusive, HEK293 tox 45µM
COc1ccc(NC(=O)c2cc3n(n2)CC(c2ccc4c(c2)OCO4)OC3)cc1 (stereo not drawn)	FLuc inh inconclusive, NIH3T3 tox inconclusive, NPR1 antag 11.2µM, HEK293 tox 44.7µM
CC(C(=O)N(C)C)N1CCc2onc(C(c3ccccc3)c3ccccc3)c2C1 (stereo not drawn)	HEK293 tox inconclusive
Cc1ccccc1C(=O)N1CCCC2(C1)Nc1cccnc1NC2=NC1CCCC1 (stereo not drawn)	none
Cc1nn(-c2ccccc2)c2c1C(C1CC1)N(C1CN([S+](=O)([O-])c3c(C)noc3C)C1)C2=O (stereo not drawn)	none (no result: FLuc inh, NPR1 antag)
CC(=O)N1CCCN(c2ncnc3c2CN(C2CCCNC2)C(=O)CN3C)CC1 (stereo not drawn)	none (no result: FLuc inh, NPR1 antag)
O=C(NCCOc1ccccc1)c1ccc2c(c1)OCCN(CCC(F)(F)F)C2	FLuc inh 40µM, HEK293 tox inconclusive
O=C(Nc1ccccc1)c1cnc2n1CCN(Cc1c[nH]c3ccccc13)CC2	NIH3T3 tox inconclusive, HEK293 tox inconclusive
CCc1nc2c(c(-c3ccc(Cl)cc3)n1)CN(Cc1ccc(C(F)(F)F)cc1)CC2	NIH3T3 tox inconclusive, HEK293 tox 89µM
